# According to PMC7862700, “An all-to-all approach to the identification of sequence-specific readers for epigenetic DNA modifications on cytosine”:
# Experiments:
# Assay in all cases: DAPPL (digital affinity profiling via proximity ligation, sequencing); 10 mM Tris-HCl pH 7.5, 50 mM NaCl, 1 mM DTT, 4% glycerol, room temperature, 30 min; GST-TFs on glutathione beads, 16-mer random dsDNA library, 0.1% formaldehyde crosslink after washing; high values mean tight binding
# Conditions in all cases: protein: recombinant; tags: N-terminal GST; dsDNA, one strand shown
# [1] = target: T1, FEV (Homo sapiens, UniProt Q99581 1-238)
# T1 sequence: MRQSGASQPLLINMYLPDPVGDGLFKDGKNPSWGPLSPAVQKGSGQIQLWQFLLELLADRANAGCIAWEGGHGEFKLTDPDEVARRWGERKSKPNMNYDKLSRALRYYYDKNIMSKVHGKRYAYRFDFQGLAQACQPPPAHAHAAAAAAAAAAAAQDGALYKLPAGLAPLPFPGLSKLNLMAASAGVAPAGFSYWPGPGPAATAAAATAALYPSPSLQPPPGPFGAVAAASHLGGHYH
# How it was run: (§1)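 GST fusions of human transcription factors were expressed in yeast and captured with glutathione beads. Once given DNA barcodes and pooled alongside a tag-only sample, they were incubated for 30 min at room temperature with 200 nmole of a random double-stranded 16-mer DNA library in Tris/NaCl/DTT/glycerol buffer, then washed, crosslinked (0.1% formaldehyde), proximity-ligated, PCR-amplified and sequenced on an Illumina NextSeq500. The binding signal of each hexamer is its read frequency for a factor divided by its frequency for the tag-only sample.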
# [2] = target: ETV5 (Homo sapiens, UniProt P41161 1-510)
# How it was run: as §1
# [3] = target: T2, SPIC (Homo sapiens, UniProt Q8N5J4 1-248)
# T2 sequence: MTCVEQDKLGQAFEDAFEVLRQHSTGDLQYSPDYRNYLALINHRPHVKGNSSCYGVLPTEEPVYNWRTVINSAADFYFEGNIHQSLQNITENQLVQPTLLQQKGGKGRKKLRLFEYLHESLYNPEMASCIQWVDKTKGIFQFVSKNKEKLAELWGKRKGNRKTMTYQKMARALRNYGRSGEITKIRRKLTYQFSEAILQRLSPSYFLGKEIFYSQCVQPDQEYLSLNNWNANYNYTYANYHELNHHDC
# How it was run: as §1
# [4] = target: ELF4 (Homo sapiens, UniProt Q99607 1-663)
# How it was run: as §1
# [5] = target: T3, ELK4 (Homo sapiens, UniProt P28324-2 1-405)
# T3 sequence: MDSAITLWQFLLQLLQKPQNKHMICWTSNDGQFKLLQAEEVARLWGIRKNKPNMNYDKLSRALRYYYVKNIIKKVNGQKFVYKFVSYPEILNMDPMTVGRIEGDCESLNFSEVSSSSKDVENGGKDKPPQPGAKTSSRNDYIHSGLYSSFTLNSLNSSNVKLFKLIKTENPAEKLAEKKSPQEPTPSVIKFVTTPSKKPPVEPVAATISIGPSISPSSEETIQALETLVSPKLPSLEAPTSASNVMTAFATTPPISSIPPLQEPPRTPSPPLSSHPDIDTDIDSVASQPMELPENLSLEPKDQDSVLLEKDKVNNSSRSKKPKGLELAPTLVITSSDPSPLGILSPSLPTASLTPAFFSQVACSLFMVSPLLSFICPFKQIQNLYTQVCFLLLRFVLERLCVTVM
# How it was run: as §1
# [6] = target: T4, ETV2 (Homo sapiens, UniProt O00321 1-342)
# T4 sequence: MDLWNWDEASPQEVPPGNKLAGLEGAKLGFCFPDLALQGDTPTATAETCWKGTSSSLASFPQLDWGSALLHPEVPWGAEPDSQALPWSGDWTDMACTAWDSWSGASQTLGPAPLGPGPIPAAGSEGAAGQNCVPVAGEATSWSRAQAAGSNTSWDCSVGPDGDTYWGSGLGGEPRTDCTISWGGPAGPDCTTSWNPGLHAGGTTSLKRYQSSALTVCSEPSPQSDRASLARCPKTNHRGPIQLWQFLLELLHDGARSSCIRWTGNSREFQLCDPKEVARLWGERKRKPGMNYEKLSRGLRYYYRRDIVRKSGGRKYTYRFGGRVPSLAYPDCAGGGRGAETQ
# How it was run: as §1
# [7] = target: T5, ELF3 (Homo sapiens, UniProt P78545 1-371)
# T5 sequence: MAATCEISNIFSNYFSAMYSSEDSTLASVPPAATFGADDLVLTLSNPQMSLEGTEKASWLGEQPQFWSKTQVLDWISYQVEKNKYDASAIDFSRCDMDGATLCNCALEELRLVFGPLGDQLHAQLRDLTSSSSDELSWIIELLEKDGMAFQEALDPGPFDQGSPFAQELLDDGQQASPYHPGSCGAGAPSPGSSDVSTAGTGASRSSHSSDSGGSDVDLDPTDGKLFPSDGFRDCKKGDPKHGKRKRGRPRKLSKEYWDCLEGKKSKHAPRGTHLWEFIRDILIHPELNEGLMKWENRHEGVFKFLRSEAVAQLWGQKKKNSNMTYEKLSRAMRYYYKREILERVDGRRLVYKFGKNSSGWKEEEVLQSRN
# How it was run: as §1
# [8] = target: ETV1 (Homo sapiens, UniProt P50549 1-477)
# How it was run: as §1
# [9] = target: T6, ERF (Homo sapiens, UniProt P50548 1-548)
# T6 sequence: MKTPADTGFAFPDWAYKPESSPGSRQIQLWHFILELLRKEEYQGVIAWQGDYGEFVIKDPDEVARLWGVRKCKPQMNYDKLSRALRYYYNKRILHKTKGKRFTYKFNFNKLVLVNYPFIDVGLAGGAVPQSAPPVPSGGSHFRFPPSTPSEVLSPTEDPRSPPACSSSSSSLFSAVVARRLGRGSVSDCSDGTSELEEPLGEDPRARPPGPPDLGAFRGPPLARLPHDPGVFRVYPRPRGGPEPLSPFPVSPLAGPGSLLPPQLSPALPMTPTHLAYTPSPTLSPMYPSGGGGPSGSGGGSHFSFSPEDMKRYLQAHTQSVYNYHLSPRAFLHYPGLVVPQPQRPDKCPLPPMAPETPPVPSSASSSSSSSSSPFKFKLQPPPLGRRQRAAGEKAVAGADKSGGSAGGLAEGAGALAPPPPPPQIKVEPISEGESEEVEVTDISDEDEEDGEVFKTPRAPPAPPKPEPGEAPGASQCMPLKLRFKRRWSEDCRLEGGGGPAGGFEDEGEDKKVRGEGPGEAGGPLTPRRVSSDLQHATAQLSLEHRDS
# How it was run: as §1
# [10] = target: T7, ETV3L (Homo sapiens, UniProt Q6ZN32 1-361)
# T7 sequence: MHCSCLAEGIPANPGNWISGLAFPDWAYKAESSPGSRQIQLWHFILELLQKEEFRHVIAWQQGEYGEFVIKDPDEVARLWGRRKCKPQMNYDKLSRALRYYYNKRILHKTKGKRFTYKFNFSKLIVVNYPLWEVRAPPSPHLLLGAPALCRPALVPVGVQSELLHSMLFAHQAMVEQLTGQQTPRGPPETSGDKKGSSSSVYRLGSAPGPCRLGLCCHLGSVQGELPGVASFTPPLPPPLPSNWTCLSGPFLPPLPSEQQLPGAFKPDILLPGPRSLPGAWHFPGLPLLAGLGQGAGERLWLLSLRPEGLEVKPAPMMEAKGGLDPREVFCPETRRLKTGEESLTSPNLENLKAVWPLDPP
# How it was run: as §1
# [11] = target: T8, ETS2 (Homo sapiens, UniProt P15036 1-469)
# T8 sequence: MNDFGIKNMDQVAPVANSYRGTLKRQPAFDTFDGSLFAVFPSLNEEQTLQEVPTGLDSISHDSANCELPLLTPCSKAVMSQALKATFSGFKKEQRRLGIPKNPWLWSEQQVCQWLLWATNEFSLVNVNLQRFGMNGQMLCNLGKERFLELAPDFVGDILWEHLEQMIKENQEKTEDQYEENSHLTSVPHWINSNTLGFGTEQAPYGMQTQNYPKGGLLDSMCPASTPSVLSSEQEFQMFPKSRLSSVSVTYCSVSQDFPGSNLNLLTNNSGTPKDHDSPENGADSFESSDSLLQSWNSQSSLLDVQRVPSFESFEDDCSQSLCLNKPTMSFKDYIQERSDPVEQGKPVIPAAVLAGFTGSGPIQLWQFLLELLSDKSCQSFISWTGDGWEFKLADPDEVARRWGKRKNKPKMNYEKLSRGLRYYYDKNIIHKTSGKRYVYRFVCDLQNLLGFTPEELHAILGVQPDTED
# How it was run: as §1
# [12] = target: T9, SPDEF (Homo sapiens, UniProt O95238 1-335)
# T9 sequence: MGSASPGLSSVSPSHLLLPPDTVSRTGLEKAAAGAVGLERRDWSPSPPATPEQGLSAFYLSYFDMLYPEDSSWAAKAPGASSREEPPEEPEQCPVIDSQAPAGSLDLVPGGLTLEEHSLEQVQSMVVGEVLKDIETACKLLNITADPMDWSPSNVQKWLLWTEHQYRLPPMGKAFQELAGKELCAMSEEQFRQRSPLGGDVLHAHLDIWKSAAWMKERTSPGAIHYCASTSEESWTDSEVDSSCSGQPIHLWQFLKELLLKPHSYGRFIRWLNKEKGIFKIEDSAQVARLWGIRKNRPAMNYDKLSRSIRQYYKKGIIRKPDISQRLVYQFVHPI
# How it was run: as §1
# [13] = target: T10, ETV7 (Homo sapiens, UniProt Q9Y603 1-341)
# T10 sequence: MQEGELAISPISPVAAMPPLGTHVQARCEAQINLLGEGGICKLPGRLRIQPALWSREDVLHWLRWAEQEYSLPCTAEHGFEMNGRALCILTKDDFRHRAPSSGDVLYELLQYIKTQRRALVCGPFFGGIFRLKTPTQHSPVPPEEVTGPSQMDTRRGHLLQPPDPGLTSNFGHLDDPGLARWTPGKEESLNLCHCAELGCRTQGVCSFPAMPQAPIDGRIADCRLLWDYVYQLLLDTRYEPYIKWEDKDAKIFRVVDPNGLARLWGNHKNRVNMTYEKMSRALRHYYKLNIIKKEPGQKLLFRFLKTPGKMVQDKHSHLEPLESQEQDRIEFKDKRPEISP
# How it was run: as §1
# [14] = target: T11, ELF5 (Homo sapiens, UniProt Q9UKW6-2 1-255)
# T11 sequence: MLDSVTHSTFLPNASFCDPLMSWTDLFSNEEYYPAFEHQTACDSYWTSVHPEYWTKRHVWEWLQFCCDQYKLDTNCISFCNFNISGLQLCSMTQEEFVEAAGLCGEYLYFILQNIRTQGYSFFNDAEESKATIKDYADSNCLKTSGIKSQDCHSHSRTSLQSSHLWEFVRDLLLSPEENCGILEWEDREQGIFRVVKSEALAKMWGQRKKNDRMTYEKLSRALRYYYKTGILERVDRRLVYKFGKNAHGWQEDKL
# How it was run: as §1
# [15] = target: T12, ETV3 (Homo sapiens, UniProt P41162-2 1-143)
# T12 sequence: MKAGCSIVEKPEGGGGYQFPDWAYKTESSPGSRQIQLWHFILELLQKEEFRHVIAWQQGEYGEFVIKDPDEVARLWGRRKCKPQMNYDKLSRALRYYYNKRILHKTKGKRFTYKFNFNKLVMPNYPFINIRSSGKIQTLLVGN
# How it was run: as §1
# [16] = target: ETV6 (Homo sapiens, UniProt P41212 1-452)
# How it was run: as §1
# Sequence of ETV6 (P41212 whole entry): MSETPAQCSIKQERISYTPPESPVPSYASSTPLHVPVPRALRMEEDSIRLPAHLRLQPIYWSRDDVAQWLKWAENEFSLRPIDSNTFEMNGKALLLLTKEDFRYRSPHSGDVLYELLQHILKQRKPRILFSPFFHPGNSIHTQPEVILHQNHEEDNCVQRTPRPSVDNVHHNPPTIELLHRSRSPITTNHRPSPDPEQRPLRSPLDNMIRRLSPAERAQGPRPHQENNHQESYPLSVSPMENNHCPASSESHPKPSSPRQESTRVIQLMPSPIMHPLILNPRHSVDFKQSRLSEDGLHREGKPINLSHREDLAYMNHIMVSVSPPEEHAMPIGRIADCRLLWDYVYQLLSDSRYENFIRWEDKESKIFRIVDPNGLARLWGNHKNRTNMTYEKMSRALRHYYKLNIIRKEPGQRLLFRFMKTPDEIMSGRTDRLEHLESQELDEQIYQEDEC
# Sequence of ETV1 (P50549 whole entry): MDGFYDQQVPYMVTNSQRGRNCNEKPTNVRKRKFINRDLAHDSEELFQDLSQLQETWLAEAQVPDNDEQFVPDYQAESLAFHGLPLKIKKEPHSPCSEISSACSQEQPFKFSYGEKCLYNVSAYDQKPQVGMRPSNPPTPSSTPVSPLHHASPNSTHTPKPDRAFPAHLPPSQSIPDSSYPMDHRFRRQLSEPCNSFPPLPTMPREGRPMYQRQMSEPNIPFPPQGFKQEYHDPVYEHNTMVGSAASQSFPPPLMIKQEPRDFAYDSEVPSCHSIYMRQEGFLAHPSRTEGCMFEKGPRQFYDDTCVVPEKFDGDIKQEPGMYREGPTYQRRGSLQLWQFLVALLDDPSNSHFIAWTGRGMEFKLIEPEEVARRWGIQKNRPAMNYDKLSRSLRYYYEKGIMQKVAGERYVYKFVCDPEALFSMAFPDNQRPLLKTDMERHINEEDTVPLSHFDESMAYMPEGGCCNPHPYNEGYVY
# Sequence of ELF4 (Q99607 whole entry): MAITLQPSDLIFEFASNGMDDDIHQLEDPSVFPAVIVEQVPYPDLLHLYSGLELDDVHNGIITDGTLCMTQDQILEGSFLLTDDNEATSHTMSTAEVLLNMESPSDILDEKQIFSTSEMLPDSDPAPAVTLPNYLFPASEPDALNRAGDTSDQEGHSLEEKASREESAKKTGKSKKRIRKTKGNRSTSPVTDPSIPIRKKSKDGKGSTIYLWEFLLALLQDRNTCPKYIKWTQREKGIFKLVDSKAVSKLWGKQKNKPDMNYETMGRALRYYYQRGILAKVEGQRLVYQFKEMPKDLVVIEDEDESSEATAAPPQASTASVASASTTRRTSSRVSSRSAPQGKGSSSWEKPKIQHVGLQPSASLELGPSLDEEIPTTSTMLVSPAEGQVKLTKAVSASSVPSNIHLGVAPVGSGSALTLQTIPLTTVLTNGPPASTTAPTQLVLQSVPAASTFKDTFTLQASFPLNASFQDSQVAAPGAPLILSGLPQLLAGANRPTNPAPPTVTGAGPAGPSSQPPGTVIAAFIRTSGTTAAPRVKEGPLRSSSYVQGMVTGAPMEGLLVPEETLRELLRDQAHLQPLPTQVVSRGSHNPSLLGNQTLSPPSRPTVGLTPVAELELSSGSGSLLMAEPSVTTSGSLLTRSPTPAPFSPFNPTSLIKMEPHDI
# Sequence of ETV5 (P41161 whole entry): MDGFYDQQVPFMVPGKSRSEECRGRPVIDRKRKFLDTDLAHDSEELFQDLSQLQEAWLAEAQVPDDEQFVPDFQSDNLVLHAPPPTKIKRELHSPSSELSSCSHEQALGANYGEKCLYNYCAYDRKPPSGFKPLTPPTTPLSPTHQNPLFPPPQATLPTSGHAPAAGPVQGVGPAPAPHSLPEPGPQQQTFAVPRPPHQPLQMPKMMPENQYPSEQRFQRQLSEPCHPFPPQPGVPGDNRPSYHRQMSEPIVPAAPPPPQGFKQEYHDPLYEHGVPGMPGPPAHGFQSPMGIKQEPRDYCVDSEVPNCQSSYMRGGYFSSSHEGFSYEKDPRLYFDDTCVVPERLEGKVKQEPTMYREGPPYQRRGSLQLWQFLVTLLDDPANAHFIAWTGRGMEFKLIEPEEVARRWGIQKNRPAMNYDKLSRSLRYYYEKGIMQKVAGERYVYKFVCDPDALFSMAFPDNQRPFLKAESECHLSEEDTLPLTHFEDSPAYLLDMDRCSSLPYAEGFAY
sequence,measurement,setting,value
TACAAC,binding signal,[1],"1.17 fold enrichment (6-mer frequency, TF over GST control)"
same,binding signal,[2],"1.13 fold enrichment (6-mer frequency, TF over GST control)"
same,binding signal,[3],"1.22 fold enrichment (6-mer frequency, TF over GST control)"
same,binding signal,[4],"1.11 fold enrichment (6-mer frequency, TF over GST control)"
same,binding signal,[5],"1.07 fold enrichment (6-mer frequency, TF over GST control)"
same,binding signal,[6],"1.09 fold enrichment (6-mer frequency, TF over GST control)"
same,binding signal,[7],"1.02 fold enrichment (6-mer frequency, TF over GST control)"
same,binding signal,[8],"1.13 fold enrichment (6-mer frequency, TF over GST control)"
same,binding signal,[9],"1.1 fold enrichment (6-mer frequency, TF over GST control)"
same,binding signal,[10],"1.11 fold enrichment (6-mer frequency, TF over GST control)"
same,binding signal,[11],"1.12 fold enrichment (6-mer frequency, TF over GST control)"
same,binding signal,[12],"1.17 fold enrichment (6-mer frequency, TF over GST control)"
same,binding signal,[13],"1.09 fold enrichment (6-mer frequency, TF over GST control)"
same,binding signal,[14],"1.09 fold enrichment (6-mer frequency, TF over GST control)"
same,binding signal,[15],"1.15 fold enrichment (6-mer frequency, TF over GST control)"
same,binding signal,[16],"1.11 fold enrichment (6-mer frequency, TF over GST control)"
TGGTGT,binding signal,[1],"1.14 fold enrichment (6-mer frequency, TF over GST control)"
same,binding signal,[2],"1.26 fold enrichment (6-mer frequency, TF over GST control)"
same,binding signal,[3],"1.09 fold enrichment (6-mer frequency, TF over GST control)"
same,binding signal,[4],"1.34 fold enrichment (6-mer frequency, TF over GST control)"
same,binding signal,[5],"1.31 fold enrichment (6-mer frequency, TF over GST control)"
same,binding signal,[6],"1.45 fold enrichment (6-mer frequency, TF over GST control)"
same,binding signal,[7],"1.25 fold enrichment (6-mer frequency, TF over GST control)"
same,binding signal,[8],"1.2 fold enrichment (6-mer frequency, TF over GST control)"
same,binding signal,[9],"1.19 fold enrichment (6-mer frequency, TF over GST control)"
same,binding signal,[10],"1.25 fold enrichment (6-mer frequency, TF over GST control)"
same,binding signal,[11],"1.32 fold enrichment (6-mer frequency, TF over GST control)"
same,binding signal,[12],"1.23 fold enrichment (6-mer frequency, TF over GST control)"
same,binding signal,[13],"1.08 fold enrichment (6-mer frequency, TF over GST control)"
same,binding signal,[14],"1.14 fold enrichment (6-mer frequency, TF over GST control)"
same,binding signal,[15],"1.25 fold enrichment (6-mer frequency, TF over GST control)"
same,binding signal,[16],"1.31 fold enrichment (6-mer frequency, TF over GST control)"
